Assay outcomes as filed in PubChem BioAssay.
rCAG binder = binders of r(CAG) RNA repeats, primary screen, biochemical, fluorescence; r(CAG) RNA repeat, TO-PRO-1 dye displacement fluorescence; inhibition, % at 3 µM; 370,000 compounds, 1.3% hits;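 active = inhibition above the plate cutoff, the mean of all test compounds on that plate plus 3 SD, cut at about 35% in these data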;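 note: 0% = DMSO alone and 100% = 100 µM mitoxantrone as full dye displacement; higher means more dye released from RNA so lower well fluorescence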
A3G deaminase = APOBEC3G DNA deaminase inhibitors, primary screen, biochemical, fluorescence, single-stranded DNA substrate, uHTS. DNA dC->dU-editing enzyme APOBEC-3G (Homo sapiens), Q9HC16. recombinant A3G, ssDNA deamination FAM/TAMRA fluorescence. inhibition, % at 20 µM. 330,000 compounds, 0.28% hits;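 active = inhibition of at least 40% at 20 µM, with no more than 30% in the related APOBEC3A deaminase screen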;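 note: plate controls were DMSO wells with A3G for no effect and wells lacking A3G enzyme for full effect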
Target sequence (Q9HC16 whole entry, looked up): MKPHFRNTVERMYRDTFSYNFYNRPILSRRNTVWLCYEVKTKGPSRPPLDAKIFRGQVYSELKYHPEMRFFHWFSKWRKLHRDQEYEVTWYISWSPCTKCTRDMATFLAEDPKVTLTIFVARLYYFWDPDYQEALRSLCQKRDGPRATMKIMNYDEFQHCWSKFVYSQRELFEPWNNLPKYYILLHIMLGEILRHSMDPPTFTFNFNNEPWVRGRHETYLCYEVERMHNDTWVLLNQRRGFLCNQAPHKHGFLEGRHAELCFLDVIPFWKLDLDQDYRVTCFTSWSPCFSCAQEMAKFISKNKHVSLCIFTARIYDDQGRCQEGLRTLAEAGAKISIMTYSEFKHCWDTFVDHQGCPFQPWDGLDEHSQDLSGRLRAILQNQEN
aDG glyco up = activators of alpha-DG glycosylation, primary screen, uHTS, Pro5-aDG cells, AlphaScreen; alpha-DG glycosylation AlphaScreen (IIH6); 0% Pro5, 100% B10-LARGE cell signal; activation, % at 10 µM; 360,000 compounds, 0.22% hits;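 active = activation of at least 8% versus controls, or a plate z-score of at least 8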;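 note: Pro5 are CHO cells carrying HIG-tagged alpha-DG that lacks glycosylation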
APOBEC3A inh = APOBEC3A ssDNA deaminase inhibitors, primary screen, selectivity assay for APOBEC3G inhibitor project, biochemical, FAM/TAMRA oligo cleavage fluorescence; recombinant A3A, FAM/TAMRA ssDNA deamination fluorescence; inhibition, % at 20 µM; 330,000 compounds, 0.41% hits; DNA dC->dU-editing enzyme APOBEC-3A (Homo sapiens), P31941; AID 493011, 2011;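 active = at least 40% inhibition at 20 µM here, with at most 30% in a related deaminase screen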;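 note: plate controls were A3A with DMSO for no effect and wells lacking A3A enzyme for full effect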
ALR inh = inhibitors of human ALR sulfhydryl oxidase, primary screen, biochemical, H2O2 detection, HRP-luminol luminescence, single point. FAD-linked sulfhydryl oxidase ALR (Homo sapiens), P55789. purified ALR, DTT oxidation. inhibition, % (test concentration not listed). 290,000 compounds, 3.8% hits. AID 485317, 2010;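 active = mean replicate inhibition above about 79%, with every replicate also reaching it, limit read from the data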
PHOSPHO1 block = PubChem AID 1565; recombinant PHOSPHO1, absorbance phosphatase assay; inhibition, % at 13.3 µM; 290,000 compounds, 1.1% hits; in the data active = inhibition above about 60%
Target sequence (Q8TCT1 whole entry, looked up): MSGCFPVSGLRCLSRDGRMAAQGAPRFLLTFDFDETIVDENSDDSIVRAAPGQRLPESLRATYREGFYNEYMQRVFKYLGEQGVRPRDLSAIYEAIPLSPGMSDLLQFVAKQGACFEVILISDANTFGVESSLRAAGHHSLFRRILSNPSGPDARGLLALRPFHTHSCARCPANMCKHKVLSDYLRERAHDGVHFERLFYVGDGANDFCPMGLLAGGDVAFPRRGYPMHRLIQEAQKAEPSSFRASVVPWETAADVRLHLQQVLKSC
Numbers without * were called inactive. Shown are actives, neighbours in structure and some others; about 5.4% of the full set was active somewhere.

What do the screens show for `CCC1CCC2(CC1)NC(CO)(CO)CO2` (centres undefined)?
rCAG binder: 0.5; A3G deaminase: 4.2; aDG glyco up: -0.3; APOBEC3A inh: 3.9; ALR inh: -2.2; PHOSPHO1 block: 13.2

Results for COc1ccc(C2=CC3=C(Br)C(=O)C(C)(O)C(=O)C3=CO2)cc1 (centres undefined) ?
A3G deaminase: -2.1; aDG glyco up: -0.3; APOBEC3A inh: 5.6; ALR inh: 90.2*; PHOSPHO1 block: 0.1

What do the screens show for `O=C(c1ccccc1I)N1CCC(Oc2cccnc2)CC1`?
rCAG binder: -1.3

What do the screens show for `Cc1cccc(C2c3[nH]c4ccccc4c3CCN2C(=O)c2ccc(=O)[nH]c2)n1` (centres undefined)?
rCAG binder: -7.1; A3G deaminase: -0.9; aDG glyco up: -0.2; APOBEC3A inh: -0.1; ALR inh: -0.2; PHOSPHO1 block: 9.5

What do the screens show for `c1ccc(OCc2nc3ccccc3s2)cc1`?
rCAG binder: -3.7; A3G deaminase: -2.5; aDG glyco up: -0.1; APOBEC3A inh: -1.3; ALR inh: -0.8; PHOSPHO1 block: 7.1

Results for CCc1ccc(S(=O)(=O)Nc2cc(SCC(=O)O)c(O)c3ccccc23)cc1 ?
rCAG binder: 29.5; A3G deaminase: 13.1; aDG glyco up: 8.1*; APOBEC3A inh: 2.8; ALR inh: 45.4; PHOSPHO1 block: 52.8

What do the screens show for `CCOC(=O)C1=CN(CC2CCCCC2)CCC1=O`?
rCAG binder: 0.3; aDG glyco up: 0.0

Results for Nc1nc(-c2ccc3c(c2)CCO3)cs1 ?
rCAG binder: 5.4; A3G deaminase: -2.4; aDG glyco up: -0.3; APOBEC3A inh: 0.1; ALR inh: 97.4*; PHOSPHO1 block: 57.0

Results for S=C(NNC(=S)Nc1ccccc1)Nc1ccccc1 ?
rCAG binder: 2.3; A3G deaminase: 14.3; aDG glyco up: 0.1; APOBEC3A inh: -1.3; ALR inh: 2.3; PHOSPHO1 block: 1.0

Results for Cc1ccnc(NC(=O)c2cc([N+](=O)[O-])cc([N+](=O)[O-])c2)c1 ?
rCAG binder: -2.7; A3G deaminase: -7.9; aDG glyco up: 0.7; APOBEC3A inh: -0.5; ALR inh: -18.1; PHOSPHO1 block: 64.7*

Results for CCOC(=O)[C@@]12CCCC=C1N(CCc1ccc(Cl)cc1)C(=O)[C@H]2CC(=O)N1CCCCC1 ?
rCAG binder: 3.2

How did COCCN(Cc1ccc(C)cc1)C(=O)[C@H]1O[C@@H](n2cnc(C(N)=O)n2)[C@H](O)[C@@H]1O do in these assays?
rCAG binder: -1.4

Results for O=C(O)c1ccc(C2(c3ccc(C(=O)O)cc3)OC(=O)c3ccccc32)cc1 ?
rCAG binder: -2.6; A3G deaminase: -0.8; aDG glyco up: -0.1; APOBEC3A inh: -2.6; ALR inh: -8.7; PHOSPHO1 block: 14.9

Results for CCN(CC)C(=N)/C(C#N)=N/Nc1ccccc1 ?
rCAG binder: -2.0; A3G deaminase: -10.1; aDG glyco up: -0.1; APOBEC3A inh: -4.7; ALR inh: 86.5*; PHOSPHO1 block: 31.8

What do the screens show for `Cc1ccc(S(=O)(=O)n2cnc(C)c2)cc1`?
rCAG binder: -1.9; A3G deaminase: -6.0; aDG glyco up: 0.0; APOBEC3A inh: -5.8; ALR inh: -5.5; PHOSPHO1 block: 34.3

What do the screens show for `CN(C)S(=O)(=O)c1cccc(NC(=S)N/N=C/c2ccc(O)c(O)c2O)c1`?
rCAG binder: 58.6*; aDG glyco up: -0.1; PHOSPHO1 block: -65.3

How did COc1ccccc1NC(=S)NNC(=O)c1ccccc1 do in these assays?
rCAG binder: 2.5; A3G deaminase: -2.0; aDG glyco up: 0.4; APOBEC3A inh: -1.3; ALR inh: inconclusive

What do the screens show for `COc1ccc(NC(=O)CSc2nnc(C3CCCCC3)n2N)cc1`?
rCAG binder: -0.2; A3G deaminase: -5.1; aDG glyco up: 0.1; APOBEC3A inh: 6.5; ALR inh: -41.1; PHOSPHO1 block: 32.7

How did COCCn1c(SCCN2CCOCC2)nc2c1c(=O)[nH]c(=O)n2C do in these assays?
rCAG binder: 0.7; A3G deaminase: 12.2; aDG glyco up: -0.1; APOBEC3A inh: -1.4; PHOSPHO1 block: 63.2*

How did COc1cccc(-c2nc(CS(=O)(=O)CC(=O)NCc3ccccc3)c(C)o2)c1 do in these assays?
rCAG binder: 2.1; A3G deaminase: -6.1; aDG glyco up: 0.1; APOBEC3A inh: -1.0; PHOSPHO1 block: -14.5

What do the screens show for `Fc1cccc(/C=N/Nc2ccccn2)c1`?
rCAG binder: -0.1; A3G deaminase: -1.3; aDG glyco up: -0.2; APOBEC3A inh: 1.1; ALR inh: 49.2; PHOSPHO1 block: 27.1

What do the screens show for `O=C(Nc1ccccc1)c1sc(Cl)nc1-c1ccccc1`?
rCAG binder: 1.3; A3G deaminase: -4.8; aDG glyco up: 0.2; APOBEC3A inh: 0.1; ALR inh: 94.2*; PHOSPHO1 block: 1.9

What do the screens show for `Cc1ccc2nc(C)cc(N/N=C/c3cccc(O)c3)c2c1`?
rCAG binder: 1.1; A3G deaminase: 3.4; aDG glyco up: 0.0; APOBEC3A inh: -1.4; ALR inh: 99.2*; PHOSPHO1 block: 29.0

Results for CN(C)c1ccc(/C=N/NC(=O)C[n+]2ccccc2)cc1 ?
rCAG binder: -1.7; A3G deaminase: -7.3; aDG glyco up: -0.1; APOBEC3A inh: -5.3; ALR inh: 98.8*

Results for Cc1oc(-c2ccccc2Cl)nc1CS(=O)(=O)CC(=O)N1CCOCC1 ?
rCAG binder: 3.8; A3G deaminase: 3.0; aDG glyco up: -0.2; APOBEC3A inh: 0.8; ALR inh: 98.1*; PHOSPHO1 block: 17.6

Results for COc1ccccc1NC(=O)CSCc1cc(=O)n2ccsc2n1 ?
rCAG binder: 0.9; A3G deaminase: 1.5; aDG glyco up: -0.1; APOBEC3A inh: -0.9; ALR inh: 1.1; PHOSPHO1 block: 34.1

How did O=S(=O)(c1cccc(-c2n[nH]c(=S)n2-c2ccccc2Cl)c1)N1CCOCC1 do in these assays?
rCAG binder: 7.8; A3G deaminase: 24.4; aDG glyco up: 0.0; APOBEC3A inh: -6.0; ALR inh: 98.9*

What do the screens show for `COc1ccc(C(=O)NCCn2cc(SCC(=O)NCc3ccco3)c3ccccc32)cc1`?
rCAG binder: -1.4; A3G deaminase: -8.7; aDG glyco up: -0.2; APOBEC3A inh: -2.8; ALR inh: 8.0; PHOSPHO1 block: 61.5*

What do the screens show for `CCN(CC)c1ccc(NS(=O)(=O)c2cn(C)c(=O)n(C)c2=O)c(C)c1`?
rCAG binder: 0.3; A3G deaminase: -2.6; aDG glyco up: 2.8; APOBEC3A inh: -3.2; ALR inh: 98.9*; PHOSPHO1 block: 25.4

Results for CCc1nccn1CCC(=O)N1CCCC(Nc2ccc(C(C)C)cc2)C1 (centres undefined) ?
rCAG binder: -5.8; A3G deaminase: -5.2; aDG glyco up: -0.2; APOBEC3A inh: -3.3; ALR inh: 68.8; PHOSPHO1 block: 9.0
